The source of these data is PubChem BioAssay (NCI).

About 83,000 compounds went through this panel and 20% of them were active in at least one assay; those are over-represented in the sample as a whole.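 Single-dose data. Exposure time 48 hours. Values below 10 considered active.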 Unmarked numbers belong to inactive results. The source made the active and inactive calls.

This assay has as its system MALME-3M melanoma. Briefly: NCI-60 one-dose screen, 48 h (100 = growth as untreated, 0 = no growth, -100 = all killed). The settings on record: 10 µM unless noted.
For `O=C(NCCNc1nccc(-c2c(-c3cccc(F)c3)nc3sccn23)n1)c1ccc(Cl)cc1`, the growth is 34.9%. To `C=C1C(=O)O[C@H]2[C@H]1CC/C(COC(=O)NCCc1c[nH]c3ccc(OC)cc13)=C\CC[C@@]1(C)O[C@@H]21` belongs -37.2% (active); to `COc1cc(CC(=O)c2ccc(O)c(OC)c2)ccc1O`, 107%; to `CCN(CC)c1ccc(/C=N/NC(=O)CSc2nc3ccccc3c(=O)n2CCc2ccc(S(N)(=O)=O)cc2)c(O)c1`, 44.3%.

`Cc1ccc(-n2c3c(c(-c4ccccc4)c2-c2ccccc2)C2=NCCN2C=N3)cc1`: the growth was 97.9%. In the case of `CN1CCN(C(=O)[C@]23CCC(C)(C)C[C@H]2C2=CC[C@@H]4[C@@]5(C)C/C(=C/c6ccncc6)C(=O)C(C)(C)[C@@H]5CC[C@@]4(C)[C@]2(C)CC3)CC1`, the growth is 57.7%. Regarding `C=C(C)[C@@H]1CC[C@]2(C(=O)N3CCN(C)CC3)CC[C@]3(C)[C@H](CC[C@@H]4[C@@]5(C)C/C(=C/c6cccnc6)C(=O)C(C)(C)[C@@H]5CC[C@]43C)[C@@H]12`, the growth was 71.4%. As for `N/C(=N\C(N)=N\c1nc2ccccc2s1)c1cccc(Cl)c1`, the growth was 102%. To `CCOC(=O)Nc1ccc(-c2ccc3c(c2)NC(=O)/C3=C\c2ccc[nH]2)cc1` belongs 110%; to `CCNC(=O)Oc1ccc(/C(=C(\C)c2ccccc2)c2ccc(OCCN(CC)CC)cc2)cc1`, 81.1%. Next, `CCOC(=O)/C(C#N)=C1/NNC(=Nc2cccnc2)S1`: 105%; `COc1cccc(-c2nc3occn3c2-c2ccnc(NCCCNS(=O)(=O)c3ccc(C(F)(F)F)cc3)n2)c1`: 95.8%; `CC(=O)Nc1ccc(-n2cnc3cc(-c4ccc(OCCN5CCCCC5)cc4)ccc32)cc1`: 77.5%. Next, `Cn1ccnc1C(=O)/C=C/c1ccc(CC(=O)Nc2ccc(Cl)cc2)cc1`: 87.6%; `C=CCN1C(=O)/C(=C/C(=O)OC)S/C1=N\NC(=O)c1cc2ccc1/C=C\c1ccc(cc1)/C=C\2`: 92.4%; `COc1ccc(/C=C(\C#N)n2nc3cccc(F)c3n2)cc1`: 100%. In the case of `N/C(=N\C(N)=N\c1nc2ccccc2s1)c1cnccn1`, the growth was 16.8%. Take `Cc1c(C(=O)NCCC(=O)NO)sc2ncnc(Nc3ccc(NC(=O)Nc4cccc(C(F)(F)F)c4)cc3)c12`: the growth was 112%. Turning to `O=C(Nc1ccc(-c2ccc3c(c2)NC(=O)/C3=C\c2ccc[nH]2)cc1)NC1CC1`, the growth was 105%. For `S=c1cc(S)c2cc(Br)ccc2[nH]1`, the growth is 98.4%. Take `CCCCOc1ccc(/C=N/Nc2cc(C)nc3ccc(Br)cc23)cc1`: the growth was -66.9% (active). To `N/C(=N\C(N)=N\c1nc2ccccc2s1)c1ccnc(Br)c1` belongs 64.5%; to `COc1cc(NC(C)CCCNC(=O)CCC(=O)NCCCNCCCCCCCCNCCCNC(=O)CCC(=O)NCCCC(C)Nc2cc(OC)cc3cccnc23)c2ncccc2c1` (stereo unspecified), 40.2%. Next, `COc1cc2nc(-c3ccc(C(F)(F)F)cc3)cc(OCCCN3CCOCC3)c2cc1OC`: 45.2%. Regarding `O=C(Cn1c[n+](CC(=O)c2ccc(-c3ccccc3)cc2)c2ccccc21)Nc1cccc2cccnc12`, the growth was 8.16% (active).

As for `CC(Oc1ccc(C(=O)O)cc1C(F)(F)F)c1ccc(Oc2ccccc2)cn1` (stereo unspecified), the growth was 101%. In the case of `O=C(Nc1ccc(F)cc1)Nc1ccc(NC(=O)c2cc(Cl)nc3ccccc23)cc1`, the growth is 53.7%. Regarding `O=C(CCN1CCCC1)Nc1ccc2c(Nc3ccc(F)cc3)c3ccccc3nc2c1`, the growth is -90.1% (active). Next, `CC(Sc1nc2ccccc2c(=O)n1CCc1ccc(S(N)(=O)=O)cc1)C(=O)Nc1ccc(Cl)cc1` (stereo unspecified): 89.7%. As to `O=C(N/N=C/c1cc2ccccc2n2nnnc12)Nc1ccccc1`, the growth was 106%. Consider `CC1(C)CC(=O)C2=C(C1)N(c1ccc(F)cc1F)C(N)=C(C#N)C2c1cc(Br)ccc1F` (stereo unspecified), for which the growth was 99%.
